The text below walks through data of PubChem BioAssay.

Assay [1] in a line: growth inhibition, single agents and combos, LFS_MB_1R, cell-based, cisplatin or BGB combos, synergistic combos for chromothripsis tumors (AID 1671452; in the data active = inhibition above about 80%;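 note: cells exposed for 96 hours before readout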). The following applies: LFS_MB_1R medulloblastoma cells, stronger effect = higher value.
Assay [2] can be described thus: growth inhibition, single agents and combos, CRL2098, cell-based, BGB or cisplatin IC20 combos, synergistic combos for chromothripsis tumors (AID 1671454; in the data active = inhibition above about 80%;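 note: cells exposed for 96 h before readout; 0% = vehicle DMSO and 100% = killing by high DMSO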). The following applies: CRL2098 osteosarcoma cells, drug combinations, stronger effect = higher value.
Assay [3] in a line: growth inhibition, single agents and combos, HD-MB03, cell-based, BGB or cisplatin IC20 combos, synergistic combos for chromothripsis tumors (AID 1671455; in the data active = inhibition above about 83%;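 note: 0% = vehicle DMSO and 100% = high DMSO as cytotoxic control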). The following applies: HD-MB03 medulloblastoma cells, stronger effect = higher value.
Assay [4] is described as follows: growth inhibition, single agents and combos, UWB1.289, cell-based, BGB or cisplatin combos, synergistic combos for chromothripsis tumors (AID 1671456; in the data active = inhibition above about 80%;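 note: cells exposed to compound for four days; 0% = vehicle DMSO and 100% = killing by high DMSO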). The following applies: UWB1.289 ovarian carcinoma cells, stronger effect = higher value.
A short description of assay [5]: growth inhibition, single agents and combos, LFS_MB_2R, cell-based, cisplatin combos, synergistic combos for chromothripsis tumors (AID 1671457; in the data active = inhibition above about 80%;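 note: cells exposed to compound for four days before readout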). The following applies: LFS_MB_2R medulloblastoma cells, stronger effect = higher value.
Assay [6] can be described thus: UWB1.289_BRCA1 ovarian cancer growth, cell-based, BGB or cisplatin combinations (AID 1671459; in the data active = inhibition above about 80%). As to conditions: UWB1.289 BRCA1 ovarian carcinoma, drug combinations, stronger effect = higher value.
A short description of assay [7]: drug combination toxicity in non-malignant astrocytes – cell-based, BGB or cisplatin IC20 combos, cytotoxicity control for chromothriptic childhood tumor combination screen (AID 1671460; in the data active = inhibition above about 80%;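 note: cells exposed to compounds for 96 hours before viability readout; 0% = vehicle and 100% = killing control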). The following applies: Human astrocytes, viability inhibition, drug combinations, at 0.5 µM, stronger effect = higher value.
Assay [8] in a line: CRL1545 cell growth, single agent and combined, cisplatin and BGB IC20 combos (AID 1671464; in the data active = inhibition above about 80%;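 note: cells exposed to compound for 96 hours before readout; 0% = vehicle DMSO and 100% = high DMSO killing control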). The following applies: CRL1545 osteosarcoma cells, stronger effect = higher value.
Assay [9] has as its target NAD(+) hydrolase SARM1 (Homo sapiens) (UniProt Q6SZW1). The assay is described as follows: blocking NAD cleavage by SARM1 SAM-TIR – cell lysate, NAD-Glo luminescence (AID 1508614;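 active = compound whose remaining NAD level is above about 45 nM, limit read from the data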;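 note: higher remaining NAD means stronger inhibition of SARM1 NADase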). As to conditions: SAM-TIR HEK293T lysate NADase, at 1 µM, stronger effect = higher value.
Assay [10] can be described thus: compounds altering circadian rhythm period length – cell-based, LOPAC library, luminescence reporter (AID 2774).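 Note: values are relative to mean of DMSO wells on each plate.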 As to conditions: circadian reporter cells, at 7 µM, actives lie on both sides.
Assay [11] deals with Hepatitis C virus NS3 helicase. In words: blockers of NS3h binding to ssDNA – biochemical, fluorescence polarization, LOPAC1280 library, primary screen (AID 687035; in the data active = inhibition above about 37%). As to conditions: Purified HCV NS3 helicase, Cy5-dT15 ssDNA binding fluorescence polarization; stronger effect = higher value; concentration not given here.
Assay [12] is described as follows: compounds altering Cy5-DNA-NS3h complex signal – biochemical, LOPAC1280, artefact control for HCV NS3 helicase inhibitor project (AID 687037). The following applies: Cy5-DNA-NS3h complex fluorescence interference counterscreen.
Assay [13] is described as follows: blockers of cellular phospholipid synthesis – cell-based, LOPAC library, screen 4, primary screen (AID 1347384). The following applies: animal cells, phospholipid biosynthesis inhibition screen; at 10 µM.
Assay [14] is described as follows: galactose survival enhancers in mitochondrial complex I cybrids – cell-based, galactose medium, ATP luminescence, primary screen (AID 1645843;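 active = z-score of at least 1.8 in each of two replicates, scored against plate mean and spread of sample wells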;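 note: positive z means more ATP and so rescue of galactose-driven cybrid death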). As to conditions: complex I mutant cybrid cells, 72 h, stronger effect = higher value.
Assay [15] can be described thus: liver-stage malaria parasite load reduction – cell-based, known kinase inhibitor set, luminescence, hepatoma host viability (AID 624392).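 Note: infected cells incubated roughly two days before readout.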 The following applies: Plasmodium liver stage in hepatoma cells, luciferase luminescence, concentration not given here; liver cell % of control: measured here: host liver cell viability; parasite % of control: stronger effect = lower value.

The mark [16] stands for this setting: measured here: combination with cisplatin, at 0.5 µM.
[17] abbreviates: measured here: combination with cisplatin, at 5 µM.

Where “and” joins values, the source holds several entries; their conditions need not be identical. Equal entries are not always repeated. Calls of active or inactive are those of the source. Unless noted, the rule behind the calls is not given here.

NAD(+) hydrolase SARM1 (Homo sapiens), sequence (Q6SZW1 whole entry, looked up): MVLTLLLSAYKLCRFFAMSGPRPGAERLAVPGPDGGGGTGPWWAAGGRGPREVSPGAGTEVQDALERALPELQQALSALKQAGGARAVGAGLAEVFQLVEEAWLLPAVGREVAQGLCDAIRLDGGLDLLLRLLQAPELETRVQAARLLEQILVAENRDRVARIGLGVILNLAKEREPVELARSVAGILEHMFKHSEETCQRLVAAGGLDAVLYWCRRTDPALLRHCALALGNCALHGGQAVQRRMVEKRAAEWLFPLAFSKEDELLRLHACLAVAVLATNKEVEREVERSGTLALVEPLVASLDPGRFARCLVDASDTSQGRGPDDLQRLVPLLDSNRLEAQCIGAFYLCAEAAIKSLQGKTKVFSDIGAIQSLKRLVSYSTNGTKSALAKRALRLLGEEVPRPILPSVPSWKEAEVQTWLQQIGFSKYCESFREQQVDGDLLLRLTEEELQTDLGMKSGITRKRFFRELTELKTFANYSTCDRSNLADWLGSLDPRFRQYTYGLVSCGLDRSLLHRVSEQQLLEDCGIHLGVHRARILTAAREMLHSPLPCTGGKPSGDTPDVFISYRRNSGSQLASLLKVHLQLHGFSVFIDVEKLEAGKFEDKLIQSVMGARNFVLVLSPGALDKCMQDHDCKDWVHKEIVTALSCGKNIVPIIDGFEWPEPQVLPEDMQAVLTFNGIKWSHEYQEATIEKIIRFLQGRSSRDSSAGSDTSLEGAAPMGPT

On to `CCCCc1nc2cc(/C=C/C(=O)NO)ccc2n1CCN(CC)CC`, for which the inhibition (as a rule, the change of the read-out against control, counted positive when it falls) in assay [1] (at 0.5 µM) was 31% (inactive); in [1] (measured here: combination with BGB IC40, at 0.05 µM) it was -30.9%; in assay [1] (setting [16]) it was 45.7%; in [1] (setting [17]), 97.5%; in [2] (at 0.5 µM), -2.27% (inactive); in [2] (measured here: combination with BGB at IC20, at 0.5 µM) it was -16.1%. Also, the inhibition in [2] (measured here: combination with cisplatin at IC20, at 0.5 µM) is 1.66%; in assay [3] (at 0.5 µM), 93.3% (active); in [3] (measured here: combo with BGB at IC20, at 0.5 µM), 95.7%; in assay [3] (measured here: combo with cisplatin at IC20, at 0.5 µM), 99.3%; in assay [4] (at 0.5 µM), 46.9% (inactive); in [4] (measured here: inhibition with BGB combination, at 0.05 µM), 11.6%. Further, the inhibition in assay [4] (measured here: inhibition with cisplatin combination, at 0.05 µM) is 0.198%; in assay [5] (at 0.5 µM), 26.1% (inactive); in assay [5] (setting [16]) it was 56.5%; in [5] (setting [17]), 98.1%; in [6] (BGB combination, concentration series, at 5 µM), 115%; in [6] (at 0.5 µM), 51.5% (inactive). Also, the inhibition was 127% in [6] (cisplatin combination, concentration series, at 5 µM); 41.3% (inactive) in assay [7]; 44.4% in assay [7] (measured here: combo with BGB IC20); 26% in [7] (measured here: combo with cisplatin IC20); 81.5% (active) in assay [8] (at 0.5 µM); 67.7% in assay [8] (measured here: with BGB IC20 combination, at 0.5 µM). Besides, the inhibition in assay [8] (measured here: with cisplatin IC20 combination, at 0.5 µM) was 88.2%; in assay [8] (single agent, at 0.05 µM), -14.8%; in assay [8] (single agent, at 5 µM), 93.1%.

Consider `C[Se]CCC(N)C(=O)O` (centres undefined), for which the remaining NAD in assay [9] was 10 nM (inactive).

Turning to `COc1ccccc1N1CCN(CCN(C(=O)C2CCCCC2)c2ccccn2)CC1`, in [10], the period change was -0.085 h (inactive). For the same compound, the inhibition in [11] was -3% (inactive). In addition, the fluorescence ratio (interference) in [12] was 1 (inactive). In [13], the call was inactive. The z-score in assay [14] is -1.04 (inactive).

`Cc1ccc(C(=O)Nc2cccc(C(F)(F)F)c2)cc1-c1ccc2nc(NCCN3CCOCC3)ncc2c1`: in [15], the liver cell % of control is 51.5% and 76.3% and 85.2%; the parasite % of control was 60.4% (inactive) and 252% (inactive) and 87.5% (inactive).

For the compound `COc1nccc(-c2c(-c3ccc(F)cc3)ncn2C2CCNCC2)n1`, in assay [15], the liver cell % of control is 89.2% and 92.3% and 100%; the parasite % of control is 45.1% (inactive) and 35% (inactive) and 41.5% (inactive).

Turning to `O=C(NCCCNc1nc(Nc2cccc(NC(=O)N3CCCC3)c2)ncc1I)c1cccs1`, in [15], the liver cell % of control was 74.4% and 44.5% and 88.3%; the parasite % of control is 0.4% (inactive) and 0.22% (inactive) and 6.81% (inactive).
